Assay outcomes: PubChem BioAssay, several laboratories
Sampled rows, rich in hits. Any-hit rate of the full collection: about 3.2%.
EWS-Fli inh: EWS/Fli-driven NR0B1 reporter inhibitors, primary screen, A673 cells, NR0B1 luciferase, luminescence, MLPCN library; viability-normalised; inhibition, % at 12.6 µM; 0.67% of 350,000 active;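 active = mean inhibition of at least 50% after viability correction, with every replicate also passing that limit; inconclusive = mean reaches 50% but only one of two replicates passes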;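 note: firefly luciferase signal divided by Alamar Blue viability fluorescence both relative to DMSO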
LGR2 antag: inhibitors of bursicon-induced LGR2 CRE-luciferase signal, primary screen, cell-based, HEK293, CRE-luciferase reporter, bursicon stimulation | Drosophila bursicon receptor LGR2 (rickets) | bursicon-stimulated, 4 h | inhibition, % at 9.99 µM | 0.35% of 380,000 active | AID 720647, 2013;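 active = drop in luminescence signal, shown as inhibition above about 50% in the replicate tests, limit read from the data, passing the limit was not always enough; inconclusive = probably only some replicates passing the limit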;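 note: agonist challenge used bursicon conditioned medium at about half maximal strength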
EBV LMP1 NFkB: EBV LMP1-driven NF-kappaB luciferase reporter inhibitors, primary screen, cell-based, luminescence, single point; LMP1-induced NF-kappaB luciferase reporter cells; inhibition, % at 12.5 µM; 0.69% of 350,000 active; AID 504558, 2011; in the data active = inhibition above about 41%; inconclusive = no clear call, values can overlap the other calls;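 note: 0% = neutral control wells and 100% = reference inhibitor control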
PAX8 reporter: inhibitors of PAX8-driven TPO luciferase reporter, primary screen, RMG-I cells, single concentration; inhibition, % at 12.6 µM; SteadyGlo, 24 h; AID 652154, 2013; 1.2% of 360,000 active;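 active = mean replicate inhibition at least 60% with every replicate also reaching 60%; inconclusive = only one of the two criteria is met; inactive = mean below 60% and not all replicates reaching 60%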;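 note: luciferase light reporting Pax8 driven TPO promoter activity; plate controls were median of neutral control wells for no effect and mitoxantrone controls for full effect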
TROY NFkB inh: inhibitors of TROY-driven NF-kB signaling, primary screen, Q293 LMP1-TROYcd cells, NF-kB luciferase, uHTS | Q293 LMP1-TROYcd NF-kB luciferase reporter, 4 h | inhibition, % at 10 µM | 0.98% of 360,000 active | AID 1347056, 2019;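 active = compounds whose plate-normalised and pattern-corrected inhibition of the luciferase reporter signal at the single screening dose is 50% or more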
TWEAK Fn14 block: inhibitors of TWEAK-Fn14 signaling, primary screen, luciferase reporter cells, uHTS; TWEAK-stimulated Fn14 reporter cells, luciferase luminescence, 8 h; 2% of 360,000 active; inhibition, % at 10 µM; AID 1159606, 2016; in the data active = inhibition above about 50%
Active calls of the source: *; ? = inconclusive; · = no result given.

SMILES	EWS-Fli inh	LGR2 antag	EBV LMP1 NFkB	PAX8 reporter	TROY NFkB inh	TWEAK Fn14 block
Cc1cccc(Cn2ncc(Cl)c(Cl)c2=O)c1	?	99.3*	-1.8	·	6.0	40.8
O=C(C1CC1)N1CC2(C1)[C@@H](c1ccccc1)[C@@H](CO)N2Cc1nccs1	-3.7	-20.5	·	2.2	·	·
CCN(CC)C(=O)c1cccc(-c2csc(C(O)c3cccc(Cl)c3)n2)c1 (configuration not stated)	13.0	24.7	·	17.6	45.1	61.4*
COc1cccc(C#Cc2ccc([C@H]3[C@@H](CO)N(C(=O)C4CCCC4)[C@H]3C#N)cc2)c1	2.4	3.4	·	82.2*	·	·
Nc1c(Cl)c(Cl)nc(C(=O)OCC(=O)N2CCCC2=O)c1Cl	-1.0	0.0	-7.0	14.7	2.9	-11.8
O=C(CCNc1cccc(F)c1)c1cc2ccccc2o1	-6.9	-37.7	45.7*	7.7	-39.0	-1.4
CSc1ccc(/C=N/NC(=O)c2sccc2C)cc1	-58.8	·	-58.5	-176.0	-40.9	55.0*
COc1ccc(S(=O)(=O)Nc2ccc3c(c2)CC(=O)N([C@@H](C)CO)C[C@H](C)[C@H](CN(C)C(=O)Nc2c(C)noc2C)O3)cc1	-1.3	12.6	·	-7.4	·	·
CC(C)[C@@H](C)NC(=O)N(C)C[C@@H]1OCc2ccccc2-c2c(n(C)c3ccccc23)C(=O)N([C@@H](C)CO)C[C@@H]1C	-6.4	14.3	·	·	·	·
COc1cccc(C#Cc2ccc([C@H]3[C@@H](CO)N(C(=O)C4CCCCC4)[C@H]3C#N)cc2)c1	15.6	-7.5	·	78.3*	·	·
Cc1ccc(C(=O)NCCn2cc(SCC(=O)N3CCOCC3)c3ccccc32)cc1	-24.7	1.1	-4.3	-57.5	77.7*	86.1*
O=c1cc(Nc2ccc3c(c2)OCCO3)[nH]c(=O)n1-c1ccc(Cl)cc1	0.8	13.7	10.0	-14.2	64.1*	72.1*
Cn1ncc([N+](=O)[O-])c1C(=O)NC1CCCCCC1	3.6	1.3	-2.8	·	9.4	11.2
O=C(c1ccccc1)C1OC1C(=O)c1ccccc1 (configuration not stated)	1.4	7.3	28.7	72.0*	-62.8	69.9*
Cc1ccc(C)c(-n2c3nc(=O)[nH]c(=O)c-3cc3cc([N+](=O)[O-])ccc32)c1	70.2*	25.7	16.8	33.9	31.3	23.9
O=C(OCC(=O)c1c[nH]c2ccccc12)c1cccc(S(=O)(=O)N2CCCCCC2)c1	7.4	13.7	-7.8	-9.8	0.8	52.1*
CCCNC(=O)Nc1ccc2c(c1)OC[C@@H](C)N(C(C)=O)C[C@H](C)[C@@H](OC)CN(C)C2=O	2.4	4.4	·	8.7	·	·
CC(=O)c1c(C)[nH]c(C(=O)Nc2ccc(C)cn2)c1C	·	·	58.1*	?	66.9*	95.3*
O=C(N/N=C/c1ccsc1)c1ccccn1	-43.5	-42.5	-12.6	-124.5	-49.8	-1.9
O=C(NCC1CC1)[C@H]1[C@H](CO)[C@H]2Cn3c(ccc(-c4cccnc4)c3=O)[C@@H]1N2C(=O)C1CCCC1	2.2	-17.5	·	-2.8	·	·
COCCn1c(SCC(=O)NCc2ccco2)nnc1-c1c[nH]c2ccccc12	2.2	-11.0	72.6*	2.6	-1.6	-2.2
COc1ccc2cc3c(N)nn(C(=O)c4ccccc4Cl)c3nc2c1	18.6	28.3	80.0*	8.7	49.6	82.2*
CC(=O)N(C)C[C@H]1[C@@H](c2ccc(-c3cccnc3)cc2)[C@@H](CO)N1C(=O)C1CC1	13.8	-2.5	·	·	·	·
COc1cc(NC(=O)c2ccccc2)c(OC)cc1NC(C)=O	·	·	4.1	·	1.3	-4.1
C[C@@H]1CN([C@H](C)CO)C(=O)c2cc(NC(=O)Nc3cccc4ccccc34)ccc2O[C@@H]1CN(C)C(=O)Nc1cccc2ccccc12	5.7	1.9	·	78.1*	·	·
SMILES	EWS-Fli inh	LGR2 antag	EBV LMP1 NFkB	PAX8 reporter	TROY NFkB inh	TWEAK Fn14 block
COc1ccccc1N(Cc1ccccc1)S(=O)(=O)c1cccc(C(=O)Nc2ccc(C)cn2)c1	21.2	15.3	12.4	59.4	20.4	53.0*
O=C1CCCC2=C1C1(CCCC1)N=C(Nc1nc3cc(-c4ccccc4)ccc3o1)N2	-16.2	-20.3	·	-3.2	-12.0	64.3*
Cc1ccc(S(=O)(=O)Nc2ccc3c(c2)C(=O)N([C@@H](C)CO)C[C@@H](C)[C@H](CN(C)S(=O)(=O)c2cccs2)O3)cc1	1.4	3.2	·	·	·	·
C[C@@H]1CCCCO[C@H](CN(C)C(=O)CCC(F)(F)F)[C@H](C)CN([C@@H](C)CO)C(=O)c2cc(NC(=O)c3ccncc3)ccc2O1	·	-0.1	·	·	·	·
CCN(CC)CC(C)CNC(=O)CC(C(=O)N1CCc2ccccc21)n1ccnc1 (configuration not stated)	·	20.5	-6.7	·	11.6	56.0*
Cc1sc2ncnc(N3CCC(C(=O)Nc4ccc(OC(F)F)c(Cl)c4)CC3)c2c1C	3.3	?	7.7	15.3	51.1*	25.3
CCc1nnc(NC(=O)c2nn(-c3ccccc3)nc2C)s1	-2.7	13.5	-6.9	36.6	-15.7	-2.3
N#CC1c2ccccc2C=CN1C(=O)N(c1ccccc1)c1ccccc1 (configuration not stated)	13.3	·	8.0	78.0*	38.5	94.3*
C[C@@H]1CN([C@H](C)CO)C(=O)c2cc(NC(=O)C3CCCCC3)ccc2O[C@@H](C)CCCCO[C@@H]1CN(C)C(=O)Cc1ccccc1	-90.6	20.0	·	2.5	·	·
O=C1CN(Cc2ccc(F)cc2)C[C@@H]2[C@H](c3ccc(Br)cc3)[C@@H](CO)N12	1.7	-7.6	·	4.9	·	·
O=C(C[C@@H]1C[C@@H]2c3cc(NC(=O)Nc4ccccc4)ccc3O[C@@H]2[C@H](CO)O1)NCc1cccc(F)c1	2.9	0.3	·	-10.5	·	·
COc1ccccc1[C@]1(C)ON(c2ccccc2C(F)(F)F)C1=O	1.2	36.8	73.3*	48.0	-3.4	16.2
O=C(Nc1ccc(Oc2ccc(NC(=O)Nc3ccc([N+](=O)[O-])cc3)cc2)cc1)Nc1ccc([N+](=O)[O-])cc1	33.4	9.1	25.0	6.7	26.1	86.8*
C[C@H](NC(=O)C[C@H]1C[C@H]2c3cc(NS(=O)(=O)c4ccc(F)cc4)ccc3O[C@H]2[C@H](CO)O1)c1ccccc1	12.3	8.1	·	39.9	·	·
CCCC(C)C(=O)N(Cc1ccccc1)c1ccccn1 (configuration not stated)	·	·	-0.6	·	-0.4	61.5*
O=C(Cc1ccncc1)NCC[C@@H]1CC[C@@H](NC(=O)C2CCCCC2)[C@@H](CO)O1	2.8	-24.4	·	1.8	·	·
CCc1sc(C(=O)Nc2ncccc2C)cc1C	·	-15.6	-5.9	-27.5	-37.1	-23.3
CCOC(=O)C1=C(C)NC(=O)CC1c1cc2c(cc1Br)OCO2 (configuration not stated)	·	·	-14.9	·	·	100.5*
CCN(CC)CCNC(=O)c1ccc(NC(=O)c2cn(-c3ccccc3)nc2-c2cccs2)cc1	57.6*	·	-7.8	-13.2	-39.0	-28.4
Cc1ccccc1CS(=O)(=O)c1ccc(C(=O)N2CCC(C)CC2)cc1[N+](=O)[O-]	-3.1	3.7	-3.9	-9.0	2.5	56.5*
